# ALR H2O2 inh = inhibitors of human ALR sulfhydryl oxidase, primary screen, biochemical, H2O2 detection, HRP-luminol luminescence, single point; FAD-linked sulfhydryl oxidase ALR (Homo sapiens), P55789; AID 485317, 2010; purified ALR, DTT oxidation; inhibition, % (concentration not given with the values); 290,000 tested, 3.8% active;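 active = mean replicate inhibition above about 79%, with every replicate also reaching it, limit read from the data; inconclusive = only one of the two criteria met; inactive = mean below limit and not every replicate reaching it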
# Target sequence (P55789 whole entry, looked up): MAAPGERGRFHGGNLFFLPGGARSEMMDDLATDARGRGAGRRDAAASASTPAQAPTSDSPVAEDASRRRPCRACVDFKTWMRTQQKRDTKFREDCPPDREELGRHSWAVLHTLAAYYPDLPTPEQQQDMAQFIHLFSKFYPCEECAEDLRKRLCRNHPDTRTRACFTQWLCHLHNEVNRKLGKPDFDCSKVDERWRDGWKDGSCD
# Efflux pump mplx = inhibitors of Candida efflux pumps in yeast, primary screen, S. cerevisiae, Nile Red, multiplex; S. cerevisiae Candida pump triplex; inhibition, % at 10 µM; 330,000 tested, 0.44% active;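 active = plate passing quality check with inhibition over a set limit, or well fluorescence over plate mean plus 4 SD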;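 also: Nile Red retained in pooled yeast measured as flow cytometry median fluorescence; 0% = buffer negative control and 100% = Enniatin B positive control; higher means more Nile Red kept so more efflux inhibition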
# Rce1 inh = yeast Rce1p protease inhibitors, primary screen, biochemical, fluorescence, cell-free homogeneous; CAAX prenyl protease 2 (Saccharomyces cerevisiae (strain ATCC 204508 / S288c)), Q03530; calls only; AID 2563, 2010; yeast membranes, quenched prenylated peptide cleavage fluorescence; 290,000 tested, 0.27% active;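 active = fall in fluorescence gain of 50% or more versus controls, with final raw signal at or below 3038400; inconclusive = same 50% fall but final raw signal above 3038400; inactive = fall in fluorescence gain under 50%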;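 also: plate controls were neutral control wells for no effect and wells lacking membranes for full effect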
# Target sequence (Q03530 whole entry, looked up): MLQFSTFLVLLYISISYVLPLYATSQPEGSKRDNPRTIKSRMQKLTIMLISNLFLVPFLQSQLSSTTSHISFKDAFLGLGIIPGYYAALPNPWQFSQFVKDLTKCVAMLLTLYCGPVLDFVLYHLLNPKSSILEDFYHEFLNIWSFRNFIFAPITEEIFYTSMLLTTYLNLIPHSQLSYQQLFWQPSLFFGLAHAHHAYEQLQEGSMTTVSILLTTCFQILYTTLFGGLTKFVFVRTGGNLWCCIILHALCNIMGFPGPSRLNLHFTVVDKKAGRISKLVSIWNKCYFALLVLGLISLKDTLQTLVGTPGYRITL
# GRK2 inh = compounds blocking aptamer binding on GRK2 – biochemical, human GRK2, bead flow cytometry, HTS, primary screen | 330,000 tested, 0.59% active | AID 488847, 2010 | inhibition of aptamer binding, % at 10 µM | FAM-aptamer displacement from GRK2;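 active = inhibition of aptamer binding above 40%, roughly 3 SD of noise, on plates passing a quality check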;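 also: median bead fluorescence of bound FAM aptamer so fluorescent compounds give negative values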
# HDAC3 inh = HDAC3 deacetylase inhibitors, primary screen, biochemical, fluorescence, cell-free homogeneous. Histone deacetylase 3 (Homo sapiens), O15379. recombinant HDAC3, fluorogenic peptide/trypsin coupled. inhibition, % at 8.3 µM. 320,000 tested, 0.15% active; in the data active = inhibition above about 26%, passing the limit was not always enough; inconclusive = no clear call, values can overlap the other calls
# Rtt109 HAT inh = inhibitors of C. albicans Rtt109/Vps75 HAT, primary screen, biochemical, ThioGlo CoA-SH fluorescence, plate reader; 330,000 tested, 0.16% active; purified Rtt109/Vps75, 4 h; inhibition, % at 34.9 µM; AID 540336, 2011;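 active = inhibition of at least 50% in every replicate; inconclusive = best replicate reaches 50% inhibition but some replicates fall short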
# * marks the source's active call; other numbers are inactive results; i = inactive; ? = inconclusive; nt = no result given; + = active, no number. In the library only some 4.5% were active in any assay of this set; here they are far more common.
SMILES,ALR H2O2 inh,Efflux pump mplx,Rce1 inh,GRK2 inh,HDAC3 inh,Rtt109 HAT inh
COc1ccc(C(=O)N/C(=C\c2ccccc2)C(=O)N2CCOCC2)cc1,-9,0,i,0,-5,0
O=C(CSc1ccc([N+](=O)[O-])cn1)Nc1cc(C(F)(F)F)ccc1N1CCOCC1,-17,0,i,0,6,-3
CCC(=O)Nc1ccc(-c2csc(NNC(C)=O)n2)cc1,99*,0,i,3,0,6
Cn1c(CCNC(=O)c2ccccc2)nc2cc(NC(=O)c3ccco3)ccc21,-20,0,i,5,-4,-3
O=C(NC1CCCCC1)C1CC(=O)N(c2cccc([N+](=O)[O-])c2)C1 (stereo not drawn),2,0,i,1,6,4
C/C(=N\NC(=O)c1ccc(NS(=O)(=O)c2cccs2)cc1)c1ccc(O)cc1O,99*,0,i,2,-3,5
FC(F)(F)c1cccc(N2CCN(C(=S)NCC3CCCO3)CC2)c1 (stereo not drawn),3,0,i,2,2,1
O=C(Nc1ccc(F)cc1)C(Sc1nc2ccccc2[nH]1)c1ccccc1 (stereo not drawn),-10,1,i,0,-2,?
COc1ccccc1NC(=O)CN1CCN(CC(=O)Nc2ccc3c(c2)OCO3)CC1,28,0,nt,1,3,0
COC(=O)c1[nH]c2cc(C)ccc2c1NC(=O)CN1CCN(c2ccccc2OC)CC1,-5,0,i,1,7,25
C=CCc1cc(/C=C2/NC(=O)NC2=O)cc(OCC)c1O,9,0,i,0,4,-4
O=C(CCC(=O)N1CCOc2ccccc21)NCCc1ccccc1,-18,0,i,0,-4,2
Nc1ncc(Br)cc1S(=O)(=O)NCCC(=O)N1CCN(c2ccccc2)CC1,96*,0,i,1,2,2
CN(C)S(=O)(=O)c1cccc(NC(=O)CSc2nc3c(cc2C#N)C(=O)CC(C)(C)C3)c1,98*,0,i,0,4,?
COc1ccc2c(C)cc(SCC(=O)c3ccc4c(c3)OCO4)nc2c1,99*,0,i,24,-1,1
CCn1c(=O)cc(OCC(=O)NCCCN2CC(C)CC(C)C2)c2ccccc21 (stereo not drawn),-4,0,i,0,-1,-3
COc1cccc(CN2CCC(n3nccc3NC(=O)CCOc3ccccc3)CC2)c1,1,0,i,0,2,5
CC(=O)NC(=S)Nc1sc2c(c1C(N)=O)CCC(C)C2 (stereo not drawn),89*,0,i,2,5,-1
COC(=O)c1ccc(=O)c2nc3/c(=C/O)c(O)cc(=O)c3[nH]c12,-4,0,nt,67*,3,10
Cc1ccc(S(=O)(=O)/N=C(\Sc2ccccc2)c2ccccc2)cc1,98*,0,i,2,0,7
Cc1ccc(NC(=O)CCS(=O)(=O)c2cccc3nonc23)cc1,-12,0,i,1,4,-7
CCOC(=O)c1cc(C)[nH]c(=O)c1C#N,-1,0,+,0,-27,-2
COc1ccc(OCc2nn[nH]n2)cc1,-4,0,i,2,-1,2
COc1ccc(N2CCN(C(CNC(=O)c3ccco3)c3ccco3)CC2)cc1 (stereo not drawn),91*,0,i,1,-10,5
Cc1ccc(/C=C/C(=O)NCc2ccc3c(c2)OCO3)o1,92*,0,i,1,0,0
SMILES,ALR H2O2 inh,Efflux pump mplx,Rce1 inh,GRK2 inh,HDAC3 inh,Rtt109 HAT inh
Cn1c(CNS(=O)(=O)c2ccc(Br)cc2)n[nH]c1=S,91*,0,nt,7,4,2
Cc1ccc2nc(N3C(=O)CNC3=S)sc2c1,93*,0,i,1,6,-5
Cc1ccc(S(=O)(=O)NC(=O)Nc2ccc(N(C)C)cc2)cc1,86*,0,i,3,5,0
O=C(c1ccc(CS(=O)Cc2ccc(Cl)cc2)o1)N1CCN(c2ccccc2)CC1 (stereo not drawn),93*,0,i,0,5,4
O=C(CSc1nc(Cc2ccccc2)nc2ccccc12)c1ccc2c(c1)OCCO2,99*,0,i,0,6,-4
O=C(C1CCC(=O)N(C2CC2)C1)N1CCN(c2cccc(Cl)c2)CC1 (stereo not drawn),22,0,i,1,5,-7
C=CCC[C@H](Cc1ccc(F)cc1)C(=O)OC[C@@H](Cc1c[nH]c2ccccc12)NC(=O)[C@@H](CC=C)CC(=O)N(CCO)Cc1ccccc1,6,0,nt,0,40*,-4
Cc1ccc(NC(=S)N2CCCC(O)C2)cc1 (stereo not drawn),3,0,i,12,6,nt
CCOc1cc(C(=O)OC(C(=O)NC(=O)NC)c2ccccc2)ccc1OCC(=O)N1CCOCC1 (stereo not drawn),-1,0,nt,20,27*,-2
CCOC(=O)C1CCN(S(=O)(=O)c2cccc(-c3cn4cccnc4n3)c2)CC1,98*,0,i,5,-18,-11
CC(C)(C)[C@@H]1COC(=O)[C@H](Cc2ccc(F)cc2)C/C=C\C[C@H](CC(=O)N(CCO)Cc2ccccc2)C(=O)N1,-8,1,nt,0,0,11
COc1ccc(-n2cc(-c3ccccc3)[nH]c2=S)cc1,85*,0,i,0,-4,10
O=C1Nc2cc(C(=O)NCCCN3CCCC3)ccc2S/C1=C/c1ccccc1F,5,0,i,0,10,14
O=C(Nc1ccc(Cl)cc1)Nc1ccc2c(c1)N1CCN=C1S2,0,0,i,0,1,21
CC(C)CCn1nnnc1CN1CCN(C(=O)c2ccco2)CC1,-1,0,i,4,-3,-5
CC(C)(C)c1nnc(NS(=O)(=O)c2cc(Cl)ccc2Cl)s1,5,0,i,0,12,5
S=C(NCC1CCCO1)Nc1ccc(Nc2ccccc2)cc1 (stereo not drawn),99*,1,i,1,3,4
COC(=O)c1ccc(NC(=O)c2cccc(Cl)c2)o1,93*,0,i,3,4,-4
COc1ccc(CCN(C)C(=O)c2cnc(C)cn2)cc1OC,1,0,i,1,-3,1
CN(C)c1ccc(NC(=O)CC2NCCNC2=O)cc1 (stereo not drawn),99*,0,i,4,-2,-6
Cc1onc(-c2ccccc2)c1C(=O)N(CC(C)C)c1c(N)n(CC(C)C)c(=O)[nH]c1=O,nt,0,nt,1,4,-6
CCn1c(SCC(=O)Nc2ccc(N(C)C)cc2)nnc1-c1cccc(C)c1,99*,0,i,3,-2,3
CC1CCCN(C(=O)COc2ccc(Nc3ccccc3)cc2)C1 (stereo not drawn),99*,0,i,0,-3,-1
O=C(c1cccc([N+](=O)[O-])c1)N1CCc2ccccc21,nt,0,i,0,-3,-3
